This note sets out measurements from PubChem BioAssay AID743314 (Broad Institute, 2014).

Measured potencies and affinities stand elsewhere. Inconclusive results are not listed. Unmarked numbers belong to inactive results.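 Rule for the calls: active = fitted half-maximal concentration no higher than twice the top tested dose, in every repeat run; inconclusive = repeat runs disagree, poor fit, or flat partial inhibition; inactive = the rest.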

Sequence of Endoplasmic reticulum aminopeptidase 1 (Homo sapiens) (Q9NZ08 whole entry, looked up): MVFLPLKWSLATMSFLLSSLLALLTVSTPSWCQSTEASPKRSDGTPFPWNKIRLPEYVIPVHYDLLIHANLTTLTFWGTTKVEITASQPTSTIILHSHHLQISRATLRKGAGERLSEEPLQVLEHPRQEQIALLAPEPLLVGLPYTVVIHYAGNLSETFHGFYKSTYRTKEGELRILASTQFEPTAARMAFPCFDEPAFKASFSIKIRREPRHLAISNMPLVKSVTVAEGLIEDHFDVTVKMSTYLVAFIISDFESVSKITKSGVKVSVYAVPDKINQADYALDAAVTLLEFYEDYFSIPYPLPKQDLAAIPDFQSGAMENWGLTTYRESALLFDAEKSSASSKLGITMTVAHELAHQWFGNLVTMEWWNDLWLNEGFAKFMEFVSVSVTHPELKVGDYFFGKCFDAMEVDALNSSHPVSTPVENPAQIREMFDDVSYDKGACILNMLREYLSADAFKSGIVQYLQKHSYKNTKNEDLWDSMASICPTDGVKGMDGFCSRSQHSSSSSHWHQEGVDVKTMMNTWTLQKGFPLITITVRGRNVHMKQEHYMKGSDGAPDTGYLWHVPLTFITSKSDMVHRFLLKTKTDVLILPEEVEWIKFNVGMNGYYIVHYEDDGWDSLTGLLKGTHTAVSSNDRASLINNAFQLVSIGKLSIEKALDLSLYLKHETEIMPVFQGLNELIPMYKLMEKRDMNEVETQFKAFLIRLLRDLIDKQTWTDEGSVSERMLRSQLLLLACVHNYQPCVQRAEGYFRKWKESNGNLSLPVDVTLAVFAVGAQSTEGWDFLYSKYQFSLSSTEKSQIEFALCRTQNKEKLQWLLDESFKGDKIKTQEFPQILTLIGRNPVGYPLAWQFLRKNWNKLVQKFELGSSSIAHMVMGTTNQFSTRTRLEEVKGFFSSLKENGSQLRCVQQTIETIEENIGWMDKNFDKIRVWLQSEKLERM

The test concerns the target Endoplasmic reticulum aminopeptidase 1 (Homo sapiens) (UniProt Q9NZ08). As to the kind of experiment: ERAP1 aminopeptidase inhibitors, dose response, biochemical, cherry-pick, set 2, plate reader (AID 743314).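 Note: 0% = neutral control wells and -100% = L-leucinethiol positive control.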 As to conditions: Recombinant ERAP1, Leu-AMC fluorescence, 60 min; series mostly up to 11 µM; activity change, negative = inhibition: at the top concentration.
Regarding `CCCNC(=O)N1C[C@@H](C)[C@@H](OC)CN(C)C(=O)c2cc(NS(=O)(=O)CC(F)(F)F)ccc2OC[C@@H]1C`, the “activity change, negative = inhibition” value was 53.2%.
Consider `O=C(c1ccccc1)N1CC(=O)N2[C@H](CO)[C@@H](c3ccc(-c4ccccc4)cc3)[C@H]2C1`, for which the “activity change, negative = inhibition” value was 33%.
Turning to `Cc1noc(C)c1NC(=O)N(C)C[C@@H]1Oc2c(NC(=O)Nc3ccc(F)cc3)cccc2C(=O)N([C@H](C)CO)C[C@H]1C`, the “activity change, negative = inhibition” value was 45.2%.
For `CC(Nc1ccc(F)cc1)=[N+](C)CCNS(=O)(=O)c1ccc(Cl)cc1`, the “activity change, negative = inhibition” value is -9.26%.
In the case of `CCOC(=O)c1nnn(CC(=O)Nc2ccccc2)c1C(=O)OCC` it was -2.98%; in that of `C[C@H](CO)N1C[C@H](C)[C@@H](CN(C)C)OCCCC[C@H](C)Oc2ccc(NS(=O)(=O)c3ccc(Cl)cc3)cc2C1=O`, 10.9%.
The value for `CC(=O)Oc1cc2oc(=O)cc(C)c2cc1Cl` was 264%; that for `C[C@H](CO)N1C[C@H](C)[C@@H](CN(C)C(=O)Nc2ccccc2)Oc2ccc(NC(=O)c3ccncc3)cc2C1=O` was -11.5%; that for `CC(=O)Oc1ccc(-c2cc3c(OC(C)=O)cc(OC(C)=O)cc3oc2=O)cc1` was 13.7% [at 2.6 µM].
Consider `C[C@@H]1CCCCO[C@H](CN(C)C)[C@@H](C)CN([C@@H](C)CO)C(=O)c2cc(NS(=O)(=O)c3ccc(Cl)cc3)ccc2O1`, for which the “activity change, negative = inhibition” value is 28.5%.
In the case of `CCN1CCN(CCCNC(=O)c2cc3c(s2)-c2ccccc2OC3)CC1`, the “activity change, negative = inhibition” value is -21.4%.
Consider `Cc1noc(C)c1S(=O)(=O)Nc1ccc2c(c1)C(=O)N([C@H](C)CO)C[C@@H](C)[C@@H](CN(C)CC1CCCCC1)OCCCC[C@@H](C)O2`, for which the “activity change, negative = inhibition” value is 51.1%.
With `CCc1cc(=O)oc2c(CNCc3ccccc3F)c(O)c(Cl)cc12`, the “activity change, negative = inhibition” value is 29.9% [at 5.6 µM].
Regarding `N#Cc1c(N)n(CCNC(=O)c2ccccc2)c2nc3ccccc3nc12`, the “activity change, negative = inhibition” value is 46.6%.
In the case of `COc1ccc(CN(C)C[C@H]2OCCCC[C@H](C)Oc3ccc(NS(=O)(=O)c4cccs4)cc3C(=O)N([C@H](C)CO)C[C@H]2C)cc1` it was 14.9%; in that of `C[C@H](CO)N1C[C@H](C)[C@@H](CN(C)C(=O)Nc2ccccc2)Oc2ccc(NC(=O)Nc3cccc4ccccc34)cc2C1=O`, 8.85%.
In the case of `O=C(O)c1ccccc1NS(=O)(=O)c1cccc(NS(=O)(=O)c2cc(Br)ccc2Br)c1` it was -22.3%; in that of `C[C@@H]1CN([C@@H](C)CO)C(=O)c2cc(NC(=O)CCN3CCOCC3)ccc2O[C@H]1CN(C)S(=O)(=O)c1ccccc1`, 22.1%.
As to `O=C(Nc1ccc(C(F)(F)F)cc1)N1[C@@H]2CNC[C@H]1C2c1ccc(-c2ccncc2)cc1` (stereo partly drawn), the “activity change, negative = inhibition” value is 42.7%.
The value for `C[C@H](CO)N1C[C@H](C)[C@H](CN(C)S(=O)(=O)c2ccccc2)Oc2ccc(NC(=O)CCN3CCOCC3)cc2C1=O` was 13.5%; that for `COc1ccc2c3c([nH]c2c1)[C@@H](CO)N(Cc1ccccc1)CC31CN(C)C1` was -25.8%; that for `C[C@H]1CN([C@@H](C)CO)C(=O)c2cc(NC(=O)CCN3CCOCC3)ccc2O[C@@H]1CN(C)S(=O)(=O)c1ccccc1` was 22.3%.
The value for `C[C@@H]1CN([C@H](C)CO)C(=O)c2cc(NS(=O)(=O)c3ccc(Cl)cc3)ccc2O[C@@H](C)CCCCO[C@@H]1CN(C)C` was 3.13%; that for `CN1[C@@H]2c3ccc(/C=C/c4ccccc4)c(=O)n3C[C@@H]2[C@@H](CO)[C@@H]1C(=O)N1CCCCC1` was 5.69%; that for `CN(c1ccccc1)S(=O)(=O)c1cc(C(=O)OCC(=O)N2CCN(C(=O)c3ccco3)CC2)ccc1Cl` was -3.85%.
In the case of `O=C(CSc1n[nH]c(-c2cccs2)n1)NC1CCS(=O)(=O)C1` (stereo not drawn) it was -13.5%; in that of `COc1ccc(CN(C)C[C@H]2OCCCC[C@H](C)Oc3ccc(NS(=O)(=O)c4cccs4)cc3C(=O)N([C@@H](C)CO)C[C@@H]2C)cc1`, 38.5%; in that of `CCN(CC)CCNC(=O)c1ccc(NC(=O)c2ccc(-n3cncn3)c([N+](=O)[O-])c2)cc1`, -9.89%.
Take `Cc1ccc(S(=O)(=O)Nc2ccc3c(c2)CC(=O)N([C@H](C)CO)C[C@H](C)[C@H](CN(C)Cc2ccccc2)O3)cc1`: the “activity change, negative = inhibition” value is 9.49%.
The value for `COc1ccc(NC(=O)Nc2cccc3c2O[C@H](CN(C)Cc2ccc(C(=O)O)cc2)[C@H](C)CN([C@@H](C)CO)C3=O)cc1` was 79.3%; that for `Cn1cnc(C(=O)N2CCN(C(=O)OC(C)(C)C)CC2)c1C(=O)N1CCN(C(=O)OC(C)(C)C)CC1` was -10.3%; that for `O=S(=O)(O)c1ccc(N2N=C(c3ccccc3)CC2c2ccccc2)cc1` (stereo not drawn) was 162%.
As for `C[C@@H]1CN([C@H](C)CO)S(=O)(=O)c2ccc(-c3ccccc3)cc2O[C@H]1CN(C)S(C)(=O)=O`, the “activity change, negative = inhibition” value was 40.4%.
